# The supplement of paper PMC7801607
# Assays:
# CHO = assay: % viability of CHO cells (MTT); higher = less toxic; details: 48 h
# Method in brief: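 CHO cells were seeded at 10^6 cells/well in 200 µL and left overnight to attach. The medium was then replaced with fresh medium containing compound at 2 or 20 µM for 48 h. Survival was read colorimetrically with the tetrazolium (MTT) assay. Percent viability was expressed relative to untreated cells.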
# HepG2-A16-CD81 = assay: % inhibition of HepG2 viability (CellTiter-Glo); higher = more toxic; details: 5 µM
# [1] = test system: Plasmodium falciparum NF54 stage IV/V gametocytes; assay: % inhibition of gametocyte viability (PrestoBlue); higher = more inhibition; details: 48 h
# Method in brief: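 Stage IV/V NF54 gametocytes (2% gametocytaemia, 5% haematocrit, 100 µL/well) were exposed to compound at 1 or 5 µM. Incubation was 48 h at 37 °C, stationary and hypoxic, followed by 10 µL PrestoBlue for 2 h. Fluorescence at 612 nm was read on 70 µL of transferred supernatant. Percent inhibition of gametocyte viability was normalised to DMSO and kill controls from a single run.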
# [2] = test system: Plasmodium falciparum NF54 asexual blood stage; assay: % inhibition of asexual blood stage proliferation (pLDH); higher = more inhibition; details: 72 h
# Method in brief: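 Plasmodium falciparum NF54 ring-stage cultures (1% haematocrit, 2% parasitaemia) were exposed to compound at 2 or 20 µM in 96-well plates. Incubation was 72 h at 37 °C under 4% CO2, 3% O2 and 93% N2. Survival was read colorimetrically at 620 nm with the parasite lactate dehydrogenase assay. Percent inhibition of asexual proliferation was normalised to DMSO and kill controls, and the screen was run on two separate occasions.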
# [3] = test system: Plasmodium falciparum NF54 stage IV/V gametocytes; assay: % inhibition of gametocyte viability (ATP bioluminescence); higher = more inhibition; details: 24 h
# Method in brief: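 In 96-well plates, compound at 1 or 5 µM was added to 30,000 density-gradient-enriched stage IV/V NF54 gametocytes per well and incubated for 24 h at 37 °C. ATP readout used the Promega BacTiter Glo bioluminescence system. Percent inhibition of gametocyte viability comes from a single run, normalised to control wells.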
# [4] = test system: Plasmodium falciparum NF54 stage IV/V gametocytes; assay: % inhibition of gametocyte viability (luciferase reporter); higher = more inhibition; details: 48 h
# Method in brief: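 Percent inhibition was normalised to controls from a single run. Stage IV/V gametocytes of the NF54-Pfs16-GFP-Luc line, at 2% gametocytaemia and 2% haematocrit, were exposed to compound at 1 or 5 µM for 48 h at 37 °C under stationary, hypoxic conditions. Luminescence was then read from 30 µL lysate mixed with 30 µL Promega luciferin substrate on a GloMax-Multi+ reader with 10 s integration.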
# [5] = test system: Plasmodium berghei ANKA liver stage in HepG2-A16-CD81; assay: % inhibition of liver stage parasite viability (luciferase); higher = more inhibition; details: 5 µM; 48 h
# Description: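 Single-concentration screen of the MMV Pandemic Response Box. P. falciparum NF54 asexual blood stages: pLDH assay, 72 h at 37 °C, 2 and 20 µM, n=2. Stage IV/V gametocytes (NF54): luciferase reporter (NF54-Pfs16-GFP-Luc, 48 h), ATP bioluminescence (24 h) and PrestoBlue (48 h) at 1 and 5 µM, n=1. P. berghei liver stage (luciferase in HepG2-A16-CD81, 48 h post infection) at 5 µM, n=4. All normalised to DMSO and kill controls as % inhibition.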
# 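For % inhibition of HepG2 viability (CellTiter-Glo) in this document: HepG2-A16-CD81 hepatoma cells plated as in the liver-stage assay but without sporozoites, with DMSO wells as negative and 25 µM puromycin as positive control.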
Structure (SMILES),% viability of CHO cells (CHO; 2 µM),% viability of CHO cells (CHO; 20 µM),% inhibition of HepG2 viability (HepG2-A16-CD81),% inhibition of gametocyte viability ([1]; 1 µM),% inhibition of gametocyte viability ([1]; 5 µM),% inhibition of asexual blood stage proliferation ([2]; 2 µM),% inhibition of asexual blood stage proliferation ([2]; 20 µM),% inhibition of gametocyte viability ([3]; 1 µM),% inhibition of gametocyte viability ([3]; 5 µM),% inhibition of gametocyte viability ([4]; 1 µM),% inhibition of gametocyte viability ([4]; 5 µM),% inhibition of liver stage parasite viability [5]
O=C(/C(=C/c1ccc(Cl)cc1Cl)n1ccnc1)c1ccc(Cl)cc1,108%,113%,-2.24%,38.5%,85.8%,56.2%,75.6%,40.3%,86.2%,80.5%,99.8%,26.7%
O=C(NC(=O)N1CCCc2ccccc21)c1cccc(Cl)c1,99.8%,116%,1.03%,< 0%,< 0%,-12.6%,10.3%,< 0%,< 0%,< 0%,< 0%,11.4%
Cc1cc(O)c2c(c1)C(=O)c1c(I)c(O)c(I)c(O)c1C2=O,81.3%,64.1%,4.29%,< 0%,< 0%,30.5%,64.9%,< 0%,< 0%,< 0%,6.19%,-49.9%
CC(=O)Oc1ccccc1C(=O)Nc1ncc([N+](=O)[O-])s1,91.3%,111%,3.62%,14.9%,28.5%,14.2%,71.2%,10.5%,5%,0.222%,17.6%,65.9%
CN(O)C(=O)c1cc2c(CN3CCC[C@H]3C(N)=O)cn(Cc3ccc(F)cc3)c2cn1,96%,119%,-5.55%,31.6%,30.7%,16.8%,52.7%,< 0%,< 0%,< 0%,< 0%,24.6%
O=C(O)c1ccc(-n2nc(-c3ccccc3O)nc2-c2ccccc2O)cc1,85.7%,106%,3.21%,8.04%,< 0%,-5.88%,-5.43%,< 0%,< 0%,< 0%,< 0%,18.6%
C=C(C)n1c(=O)n(Cc2ccccc2C)c2ccccc21,110%,56.8%,3.81%,4.81%,0.864%,16.6%,48.2%,< 0%,< 0%,< 0%,< 0%,19.1%
COc1ccc(C(C)(C)C)cc1NC(=O)C(=O)c1ccc(OCCN2CCOCC2)c2ccccc12,97.6%,130%,1.14%,12.9%,26.4%,29.2%,23.5%,< 0%,< 0%,6.49%,< 0%,15.1%
O=[N+]([O-])/C(Br)=C/c1ccc(Br)o1,89.2%,99.8%,-4.63%,23.1%,57%,27.6%,2.9%,6.32%,14.3%,4.3%,49.5%,15.9%
N#Cc1cc([N+](=O)[O-])ccc1Oc1ccccc1Cl,104%,84.9%,-4.08%,55%,53.9%,-2.85%,84.9%,< 0%,< 0%,< 0%,< 0%,12.4%
CO[C@@]1(NC(=O)Cc2cccs2)C(=O)N2C(C(=O)O)=C(COC(N)=O)CS[C@@H]21,114%,143%,-4.03%,11.3%,20.3%,20%,88.8%,0.48%,< 0%,< 0%,2.58%,11.5%
O=C(NC(=O)N1CCCc2ccccc21)c1ccc(Cl)cc1Cl,95.4%,99.1%,-0.619%,0.538%,13.4%,1.37%,-6.87%,< 0%,< 0%,< 0%,< 0%,36.8%
Oc1c(C(Nc2nc3ccccc3s2)c2ccc(OC(F)F)cc2)ccc2cccnc12 (stereo unspecified),79.6%,74.4%,45.6%,26.7%,60.6%,70.5%,65.8%,22.2%,24.6%,12.2%,54.3%,52.7%
OB1OCc2c1ccc(Cl)c2F,95.7%,101%,-0.44%,8.58%,< 0%,0.633%,36.7%,< 0%,< 0%,< 0%,< 0%,7.88%
CCc1nc2ccccn2c1C(=O)NCc1ccccc1,123%,58.5%,6.82%,< 0%,< 0%,6.85%,18.2%,< 0%,< 0%,< 0%,8.65%,25.4%
O=C(O)c1ccc(-c2ccc(O[C@H]3O[C@H](CO)[C@@H](O)[C@H](O)[C@@H]3O)cc2)cc1,94%,102%,-2.59%,< 0%,3.77%,0.633%,16.6%,< 0%,< 0%,< 0%,12.4%,29.4%
C(=C\c1nc2ccccc2[nH]1)/c1ccc2c(c1)OCO2,110%,50.4%,6.95%,57.1%,71.2%,15.3%,29.1%,< 0%,< 0%,5.91%,73.3%,-23.6%
CN1CCN(Cc2ccc(-c3cnc4[nH]cc(-c5ccc6[nH]ccc6c5)c4c3)cc2)CC1,68%,26.3%,21.4%,10%,< 0%,66%,66.9%,11%,65.5%,< 0%,< 0%,33.2%
